Measured values taken from PubChem BioAssay (NCI).
This is part of a sample that, as a whole, favours compounds with a hit. Of some 83,000 tested, about 20% had one in any assay.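 Values shown are percent growth following 48 h exposure of cells in 96-well plates to a single concentration of compound; below 10 was considered active.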 Unmarked numbers belong to inactive results. Calls of active or inactive are those of the source.

The compounds below were run on HL-60(TB) leukemia (assay: NCI-60 one-dose screen, 48 h (100 = growth as untreated, 0 = no growth, -100 = all killed)). Details: 10 µM unless noted.
`CCOC(=O)c1ccc(C(C)(C)C)cc1` showed a growth of 90.4%. Compound `COc1ccc2c(c1)C(=O)c1c-2c(=O)n(CCCN(C)C)c2cc(OC)c(OC)cc12` has a growth of 74.8%. `O=c1[nH]c(SCc2ccccc2)nc2nc(Nc3ccc(NC(=S)Nc4ccccc4)cc3)nc(-c3ccc(O)cc3O)c12` showed a growth of 117%. Compound `Cc1ncc(C(=O)Nc2ccc(CN3CCN(C)CC3)c(C(F)(F)F)c2)cc1C#Cc1cnc(N)c2ccc(C#N)cc12` has a growth of 13.2%. `CCOC(=O)c1cocc1C(=O)O` was tested, and the growth was 80.9%. Compound `COc1ccc(C(=O)C(C#N)c2cc(OC)c(OC)c(OC)c2)cc1` (stereo not given) has a growth of 96%. Work on `COc1cc(NCc2ccccc2O)c2ncccc2c1` yielded a growth of 51%. `Cc1cc(=O)oc2cc(OC(=O)CN3CCN(C)CC3)ccc12` gave a growth of 122%. `CCOC(=O)C1=CCC(n2cc(F)c(=O)[nH]c2=O)O1` (stereo not given) was tested, and the growth was 83.6%. With `CCOC(=O)c1c2c(n3ccccc13)C(=O)c1ncccc1C2=O` the growth was -28.8% (active). `O=C(/C=C\c1ccc(O)cc1)c1ccccc1` showed a growth of 71.9%. With `O=C(OC12CC3CC(CC(C3)C1)C2)c1ccc(NCc2cc(O)ccc2O)cc1` the growth was -52.6% (active). Work on `c1ccc(-c2cn3ccnc3c(-c3ccc4c(c3)ncn4C3CCCCC3)n2)cc1` yielded a growth of 80.7%. For `C=C1CCC2C3(C)COC(c4ccccc4Br)OC3CCC2(C)C1C/C=C1/C(=O)OCC1OC(C)=O` (stereo not given), the growth was -48.7% (active). For `CCc1nc(C)cn1C(=O)OCc1nc2nc(Cl)nc(N3CCOCC3)c2[nH]1`, the growth was -23.1% (active). For `COc1ccc(-c2cc(-c3ccc(OC)c(OC)c3)nc(SCCCCCC(=O)NO)n2)cc1`, the growth was -9.93% (active). `CCN(CC)S(=O)(=O)c1ccc(S(=O)(=O)N2CCC[C@@H](C(=O)N3CCN(c4nc(C(C)C)no4)CC3)C2)cc1` showed a growth of 68.5%. `COc1ccc(C(=O)N2c3ccccc3Sc3ccccc32)c(OC)c1` was tested, and the growth was 0.583% (active). With `COc1ccc(C[C@H](N)C(=O)N[C@@H]2[C@@H](CO)OC(n3cnc4c(N(C)C)ncnc43)[C@@H]2O)cc1` (stereo not given in full) the growth was -29.9% (active). Work on `Clc1cccc(Cl)c1CSc1nc2ccccc2n2cccc12` yielded a growth of 94.3%. `CCN1C(=O)N(CC)C2Nn3c(s/c(=C4\C(=O)Nc5ccccc54)c3=O)=NC21` (stereo not given) showed a growth of 27.8%. `CN1C(=O)C(C(=O)/C=C/c2ccccc2C(=O)O)C(=O)N(C)C1=O` showed a growth of 97.4%. `Cn1cccc1/C=C1\C(=O)Nc2ccccc21` was tested, and the growth was 103%. In the case of `Clc1cccc(Nc2ncnc3ccc(-c4cncc(-n5cnnn5)c4)cc23)c1`, the growth is reported as 86.6%. `COc1ccc(-c2nc(SCC(C)C)nc(Nc3ccc(C)cc3)c2C#N)cc1` was tested, and the growth was 92.3%. Work on `Cc1nn(-c2ccccc2)c(N2CCCCC2)c1/C=N/NC(=O)Cn1c(=O)sc2ccccc21` yielded a growth of 69.9%. Compound `O=C(CSc1nc2ccccc2[nH]1)c1ccc(N2CCOCC2)cc1` has a growth of 113%. `COc1cc2c(=O)n(CCN(C)C)c3c4cc5c(cc4ccc3c2cc1OC)OCO5` was tested, and the growth was 8.03% (active). In the case of `Nc1nc(-c2ccc(F)cc2)cc(-c2cnn(-c3ccccc3)n2)n1`, the growth is reported as 101%. For `C=C(CNCCc1ccc(O)cc1)[C@@H]1CC[C@]2(CO)CC[C@]3(C)[C@H](CC[C@@H]4[C@@]5(C)CCC(N)C(C)(C)[C@@H]5CC[C@]43C)[C@@H]12` (stereo not given in full), the growth was -47% (active). `CC1(C)CC(=O)c2c(nc3ccc(Cl)cc3c2-c2ccccc2)C1` gave a growth of 82.3%. `COc1cccc2c1C(=O)c1c(O)c3c(c(O)c1C2=O)C[C@@](O)(C(=O)CO)C[C@@H]3OC1C[C@H](N)[C@H](O)[C@H](C)O1` (stereo not given in full) was tested, and the growth was -26.7% (active). `COC(=O)c1nc(=S)[nH]c(C(=O)OC)c1C(=O)c1ccccc1` gave a growth of 116%. For `CC(C)CCNCC(C)(C)O`, the growth was 99.3%. With `NC1=NC(c2cccc(Br)c2)c2sc3ccc(Cl)cc3c2N1` (stereo not given) the growth was 102%. In the case of `CCc1c(C)c2cc3c(c(C)c2oc1=O)OCC(=O)N3`, the growth is reported as 75.9%. In the case of `CC(=O)c1cc(Br)ccc1O`, the growth is reported as 101%. `CC1(C)C2CCC1(C)C1(C2)OCCS1` (stereo not given) was tested, and the growth was 91.3%. For `Cc1ccc2c(NCCCN(C)C)c3c(C)nn(C)c3nc2c1`, the growth was 32.4%. With `O=C1/C(=C\c2cn(C(=O)c3ccc(Cl)cc3)c3ccccc23)c2ccccc2N1C(=O)c1ccc(Cl)cc1` the growth was 54.2%.
